Test results: PubChem BioAssay (Tox21)
Records with an inconclusive call do not appear. The source made the active and inactive calls. Unless noted, calls follow the shape of the full dose curve.

How the values were obtained:
[1] = Nuclear factor erythroid 2-related factor 2/antioxidant responsive element (Nrf2/ARE) small molecule agonists: qHTS cell viability counter screen in human keratinocytes (AID 1919968; active = well fitted curve in the direction sought with a large enough effect in the repeat runs; an effect the other way counts as inactive or inconclusive; also: nearly all actives have a fitted effect of over 55% in size)
Method in brief: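 Cells of the KeratinoSens line were plated at 1,500 per well and left for 5 h before compound transfer from DMSO stocks. After a 23 h incubation (37 C, 5% CO2), CellTiter-Fluor was added. Signal was taken as fluorescence intensity 1 h later.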

[2] = Nuclear factor erythroid 2-related factor 2/antioxidant responsive element (Nrf2/ARE) small molecule agonists: luciferase reporter gene qHTS assay in human keratinocytes (AID 1919969); also: nearly all actives have a fitted effect of over 35% in size
[3] = biological target: Gonadotropin-releasing hormone receptor (Homo sapiens) (UniProt P30968); assay: Human gonadotropin-releasing hormone receptor (GnRHR) small molecule agonists, calcium flux assay in GnRHR-HEK293 cells (AID 1920063); also: nearly all actives have a fitted effect of over 35% in size
Method in brief: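 Compounds dissolved in DMSO are pin-transferred onto dye-loaded GnRHR-HEK293 cells, which were seeded 18 h before at 37 C/5% CO2. Calcium signal is read as fluorescence intensity at 1 s intervals for 3 min.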

[4] = biological target: KiSS-1 receptor (Homo sapiens) (UniProt Q969F8); assay: Human kisspeptin (KISS1R) small molecule agonists, calcium flux assay in KISS1R-HEK293 cells (AID 1920064; active = well fitted curve in the direction sought with a large enough effect in the repeat runs; an effect the other way counts as inactive or inconclusive)
Method in brief: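 Cell line: HEK293, stable human KISS1R. Dye loading 1 h at 37 C after 18 h culture. Read: kinetic fluorescence, 480/540 nm, 3 min at 1 s intervals.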

[5] = G protein-coupled receptor (GPCR) small molecule agonists, calcium flux assay: HEK293 wild type cell line counter screen (AID 1920065)
Method in brief: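 Tox21 10K compounds, 15 concentrations each in triplicate, pin-transferred in DMSO onto dye-loaded cells; kinetic read at 480/540 nm for 3 min, 1 s intervals.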

[6] = p53 small molecule agonists, cell-based qHTS assay with human liver microsomes (AID 1963577);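 also: p53 response element beta-lactamase reporter cells with liver microsomes plus NADPH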
Method in brief: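 Steps: plate p53RE-bla cells, incubate 5 h at 37 C; add compound in DMSO; add microsomes (0.5 mg/mL final) and NADPH (0.5 mg/mL final); incubate 16 h at 37 C; add LiveBLAzer, 2 h RT; read fluorescence.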

[7] = p53 small molecule agonists, cell-based qHTS assay with rat liver microsomes (AID 1963578)
Method in brief: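 Metabolic activation is supplied by rat liver microsomes with NADPH (each 0.5 mg/mL final). p53RE-bla cells incubate with compound 16 h at 37 C; reporter activity is measured by LiveBLAzer fluorescence.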

[8] = p53 small molecule agonists, cell-based qHTS assay with human liver microsomes: qHTS cell viability counter screen (AID 1963579); also: nearly all actives have a fitted effect of over 45% in size
Method in brief: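 After the 460/530 nm beta-lactamase read, CellTiter-Glo was added to the same wells and luminescence measured after 30 min at room temperature, giving viability of p53RE-bla cells treated 16 h with compounds plus microsomes and NADPH.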

[9] = p53 small molecule agonists, cell-based qHTS assay with rat liver microsomes: qHTS cell viability counter screen (AID 1963580); also: nearly all actives have a fitted effect of over 45% in size
Method in brief: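 Luminescent ATP readout (CellTiter-Glo, 30 min at room temperature) reports viability of p53RE-bla HCT-116 cells after 16 h at 37 C with test compounds under metabolic activation by rat liver microsomes and NADPH at 0.5 mg/mL final each.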

[10] = p53 small molecule agonists, cell-based qHTS assay: qHTS cell viability counter screen (AID 1963581); also: nearly all actives have a fitted effect of over 45% in size
Method in brief: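 ATP content measured by luminescence in HCT-116 p53RE-bla cells treated 16 h at 37 C, same wells as the reporter screen.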

[11] = p53 small molecule agonists, cell-based qHTS assay (AID 1963582; active = well fitted activation curve with a large enough effect in the signal ratio in the repeat runs, not every such curve was filed as active; the % refers to the signal ratio)
Method in brief: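 16 h compound exposure (37 C) of p53 response element–bla cells, preceded by 5 h recovery at 37 C/5% CO2; read-out via LiveBLAzer B/G FRET substrate, 2 h RT, fluorescence intensity.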

[12] = biological target: 5-hydroxytryptamine receptor 2A (Homo sapiens) (UniProt P28223); assay: 5-hydroxytryptamine receptor 2A (HTR2A) small molecule antagonists, cell-based qHTS assay (AID 1963586); also: nearly all actives have a fitted effect of over 45% in size
Method in brief: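 CHO cells stably expressing human HTR2A were plated for 18 h at 37 C, then loaded with calcium dye for 1 h. Compounds were preincubated 5 min at room temperature before DOI (4 nM solution) was added. Kinetic fluorescence was read for 3 min.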

[13] = biological target: 5-hydroxytryptamine receptor 2A (Homo sapiens) (UniProt P28223); assay: 5-hydroxytryptamine receptor 2A (HTR2A) small molecule agonists, cell-based qHTS assay (AID 1963587); also: nearly all actives have a fitted effect of over 30% in size
Method in brief: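 HTR2A-CHO cells, plated 18 h at 37 C/5% CO2, dye-loaded 1 h at 37 C; compounds in DMSO added by pin tool (agonist mode). Intracellular calcium flux read as kinetic fluorescence on FDSS over 2 min at 1 s intervals.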

[14] = biological target: Muscarinic acetylcholine receptor M1 (Homo sapiens) (UniProt P11229); assay: Cholinergic receptor muscarinic 1 (CHRM1) small molecule antagonists, cell-based qHTS assay (AID 1963588); also: nearly all actives have a fitted effect of over 40% in size
Method in brief: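 Compounds were tested at 15 concentrations in three independent runs. Dye-loaded CHRM1-CHO cells were exposed 5 min at room temperature before stimulation by acetylcholine added at 50nM. Intracellular calcium was read kinetically on FDSS for 3 min.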

[15] = biological target: Muscarinic acetylcholine receptor M1 (Homo sapiens) (UniProt P11229); assay: Cholinergic receptor muscarinic 1 (CHRM1) small molecule agonists, cell-based qHTS assay (AID 1963589); also: nearly all actives have a fitted effect of over 35% in size
Method in brief: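 Homogeneous fluorescence calcium flux, agonist mode. Human M1-expressing CHO cells; compound dosed at 15 concentrations, three independent runs; signal sampled every 1 sec.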

[16] = cAMP Responsive Elements (CRE) small molecule agonists, cell-based qHTS assay (AID 1963590)
Method in brief: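 HEK 293T cells stably bearing CRE-bla were plated at 2,000 cells per well and rested 18 h. Compounds, positive controls or DMSO were added for 3 h at 37 C. LiveBLAzer B/G substrate was then loaded for 2 h at room temperature.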

[17] = cAMP Responsive Elements (CRE) small molecule antagonists, cell-based qHTS assay (AID 1963591; active = well fitted inhibition curve with a large enough effect in the signal ratio in the repeat runs, not every such curve was filed as active; the % refers to the signal ratio)
Method in brief: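 First, CRE-bla HEK293T cells settled 18 h at 37 C. Next, compound and 0.25 uM final NKH477 were applied for 3 h. Last, LiveBLAzer B/G substrate was loaded for 2 h at room temperature.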

[18] = biological target: Beta-2 adrenergic receptor (Homo sapiens) (UniProt P07550); assay: Adrenergic beta2 receptor (ADRB2) small molecule antagonists, cell-based qHTS assay (AID 1963592); also: series mostly up to about 92 µM; nearly all actives have a fitted effect of over 50% in size
Method in brief: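 Assay format: CHO-ADRB2 cells, 18-20hr seeding at 37C/5% CO2, then compound plus 1nM isoproterenol agonist mix for 0.5hr RT. Homogeneous time-resolved fluorescence cAMP detection after 1hr, expressed as 665/615 nm ratio.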

[19] = biological target: Beta-2 adrenergic receptor (Homo sapiens) (UniProt P07550); assay: Adrenergic beta2 receptor (ADRB2) small molecule agonists, cell-based qHTS assay (AID 1963593);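 also: CHO cells stably overexpressing human ADRB2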
Method in brief: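 CHO cells stably over-expressing ADRB2 were plated overnight at 37C, then dosed with compounds plus a stimulation mix containing 100uM IBMX and 25uM Ro-20-1724 for 0.5hr at room temperature. cAMP was measured by HTRF competition, 1hr.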

[20] = biological target: D(2) dopamine receptor (Homo sapiens) (UniProt P14416); assay: Dopamine D2 receptor (DRD2) small molecule agonists, cell-based qHTS assay (AID 1963594); also: nearly all actives have a fitted effect of over 35% in size
Method in brief: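 HEK293 cells stably expressing DRD2 were cultured 24 h at 37 C, then given Ro20-1724 (0.1 mM final) and compounds for 10 min at room temperature. NKH477 (200nM) was then added for 30 min. cAMP was read by HTRF.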
% is scaled to controls: 0 for no effect and ±100 for the full control effect.

Sequence of KiSS-1 receptor (Homo sapiens) (Q969F8 whole entry, looked up): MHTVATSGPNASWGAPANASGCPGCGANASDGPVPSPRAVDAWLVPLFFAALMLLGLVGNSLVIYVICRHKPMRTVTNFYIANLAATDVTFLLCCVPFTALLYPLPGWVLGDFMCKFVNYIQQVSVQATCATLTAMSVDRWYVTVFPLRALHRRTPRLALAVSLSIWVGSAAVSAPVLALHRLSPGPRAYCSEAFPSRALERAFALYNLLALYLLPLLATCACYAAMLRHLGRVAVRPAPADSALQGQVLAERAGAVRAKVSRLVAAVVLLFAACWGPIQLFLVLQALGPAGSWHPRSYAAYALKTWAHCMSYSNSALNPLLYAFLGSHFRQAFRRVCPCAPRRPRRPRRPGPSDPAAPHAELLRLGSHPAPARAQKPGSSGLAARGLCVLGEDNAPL
Sequence of 5-hydroxytryptamine receptor 2A (Homo sapiens) (P28223 whole entry, looked up): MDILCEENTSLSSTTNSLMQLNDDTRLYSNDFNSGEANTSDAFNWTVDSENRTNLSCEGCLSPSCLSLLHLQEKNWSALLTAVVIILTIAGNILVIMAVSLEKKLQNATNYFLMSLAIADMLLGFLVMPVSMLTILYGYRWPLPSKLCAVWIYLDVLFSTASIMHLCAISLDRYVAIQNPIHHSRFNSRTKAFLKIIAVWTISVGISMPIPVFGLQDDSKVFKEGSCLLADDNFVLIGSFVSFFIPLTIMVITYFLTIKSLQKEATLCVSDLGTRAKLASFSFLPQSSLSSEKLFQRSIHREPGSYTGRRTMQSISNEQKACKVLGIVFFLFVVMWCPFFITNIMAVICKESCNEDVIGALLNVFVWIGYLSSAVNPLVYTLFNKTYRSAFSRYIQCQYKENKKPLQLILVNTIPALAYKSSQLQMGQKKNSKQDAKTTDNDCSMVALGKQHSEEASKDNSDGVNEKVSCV
Sequence of Muscarinic acetylcholine receptor M1 (Homo sapiens) (P11229 whole entry, looked up): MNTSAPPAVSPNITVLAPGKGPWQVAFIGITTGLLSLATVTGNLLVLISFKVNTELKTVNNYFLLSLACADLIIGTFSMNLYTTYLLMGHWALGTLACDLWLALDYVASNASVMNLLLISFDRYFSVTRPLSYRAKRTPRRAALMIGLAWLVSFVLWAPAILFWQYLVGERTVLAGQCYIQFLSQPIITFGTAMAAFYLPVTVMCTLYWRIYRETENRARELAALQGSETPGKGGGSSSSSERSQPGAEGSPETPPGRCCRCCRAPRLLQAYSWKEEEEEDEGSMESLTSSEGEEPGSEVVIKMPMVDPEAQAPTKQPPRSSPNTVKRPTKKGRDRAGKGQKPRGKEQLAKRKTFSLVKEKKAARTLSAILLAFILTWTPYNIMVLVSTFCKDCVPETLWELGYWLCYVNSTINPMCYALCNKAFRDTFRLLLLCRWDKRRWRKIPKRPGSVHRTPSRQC
Sequence of Beta-2 adrenergic receptor (Homo sapiens) (P07550 whole entry, looked up): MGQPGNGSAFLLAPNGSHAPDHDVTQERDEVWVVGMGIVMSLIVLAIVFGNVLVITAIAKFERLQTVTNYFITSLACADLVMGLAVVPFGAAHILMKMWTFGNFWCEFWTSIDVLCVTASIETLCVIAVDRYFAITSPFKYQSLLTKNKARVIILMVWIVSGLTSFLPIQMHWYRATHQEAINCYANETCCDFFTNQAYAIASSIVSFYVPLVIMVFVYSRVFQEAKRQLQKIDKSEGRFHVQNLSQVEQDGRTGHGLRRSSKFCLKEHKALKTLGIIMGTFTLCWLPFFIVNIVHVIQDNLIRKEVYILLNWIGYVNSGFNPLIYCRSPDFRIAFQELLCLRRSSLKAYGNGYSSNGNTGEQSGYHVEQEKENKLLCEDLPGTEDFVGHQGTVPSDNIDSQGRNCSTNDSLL
Sequence of Gonadotropin-releasing hormone receptor (Homo sapiens) (P30968 whole entry, looked up): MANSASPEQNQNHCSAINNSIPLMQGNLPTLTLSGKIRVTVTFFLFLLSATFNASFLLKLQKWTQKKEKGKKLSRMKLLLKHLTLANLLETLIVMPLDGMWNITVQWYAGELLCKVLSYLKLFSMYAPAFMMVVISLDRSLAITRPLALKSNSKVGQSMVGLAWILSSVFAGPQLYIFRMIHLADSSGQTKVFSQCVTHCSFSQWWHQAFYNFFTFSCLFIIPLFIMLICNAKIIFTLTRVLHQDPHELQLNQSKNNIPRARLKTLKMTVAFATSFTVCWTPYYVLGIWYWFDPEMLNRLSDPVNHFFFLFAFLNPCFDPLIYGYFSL
Sequence of D(2) dopamine receptor (Homo sapiens) (P14416 whole entry, looked up): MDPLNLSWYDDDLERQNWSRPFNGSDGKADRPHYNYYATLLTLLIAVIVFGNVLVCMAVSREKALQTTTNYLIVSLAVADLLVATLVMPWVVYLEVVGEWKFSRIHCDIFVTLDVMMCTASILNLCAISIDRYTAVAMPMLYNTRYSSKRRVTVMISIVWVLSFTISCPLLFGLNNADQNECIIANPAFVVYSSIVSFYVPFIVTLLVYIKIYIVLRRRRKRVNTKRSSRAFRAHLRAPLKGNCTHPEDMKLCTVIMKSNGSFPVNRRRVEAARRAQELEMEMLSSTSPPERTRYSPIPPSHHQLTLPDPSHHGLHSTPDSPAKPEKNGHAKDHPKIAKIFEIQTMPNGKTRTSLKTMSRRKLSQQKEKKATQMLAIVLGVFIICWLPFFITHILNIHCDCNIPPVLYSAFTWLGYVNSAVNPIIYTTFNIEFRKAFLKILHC

CCCc1ccc(O)cc1
inactive: Potency [1] | Potency [2] | Potency [3] | Potency [4] | Potency [5] | Potency [6] | Potency [7] | Potency [8] | Potency [9] | Potency [10] | Potency [11] | Potency [12] | Potency [13] | Potency [14] | Potency [15] | Potency [16] | Potency [17] | Potency [18] | Potency [19] | Potency [20]

CCOC(=O)CC(C(C)=O)C(C)=O
inactive: Potency [1] | Potency [2] | Potency [3] | Potency [4] | Potency [5] | Potency [6] | Potency [7] | Potency [8] | Potency [9] | Potency [10] | Potency [11] | Potency [12] | Potency [13] | Potency [14] | Potency [15] | Potency [16] | Potency [17] | Potency [18] | Potency [19] | Potency [20]

CC[C@@H]1C[C@H](N(Cc2cc(C(F)(F)F)cc(C(F)(F)F)c2)C(C)=O)c2cc(C(F)(F)F)ccc2N1C(=O)OC(C)C
inactive: Potency [1] | Potency [2] | Potency [3] | Potency [4] | Potency [5] | Potency [6] | Potency [7] | Potency [8] | Potency [9] | Potency [10] | Potency [11] | Potency [12] | Potency [13] | Potency [14] | Potency [15] | Potency [16] | Potency [17] | Potency [18] | Potency [19] | Potency [20]

Cc1ccccc1C(N)=O
inactive: Potency [1] | Potency [2] | Potency [3] | Potency [4] | Potency [5] | Potency [6] | Potency [7] | Potency [8] | Potency [9] | Potency [10] | Potency [11] | Potency [12] | Potency [13] | Potency [14] | Potency [15] | Potency [16] | Potency [17] | Potency [18] | Potency [19] | Potency [20]

C=CCCCCCCCCCCC
inactive: activity change, negative = cytotoxicity [1] -0.936% [at 8.39 µM] | activity, positive = activation [2] -0.901% [at 8.39 µM] | activity change [3] -0.462% [at 5.22 µM, hits give high values] | activation [4] 3.21% [at 6.97 µM] | activation [5] -0.84% [at 5.23 µM] | activation [6] 1.56% [at 5.99 µM] | activation [7] -3.89% [at 5.99 µM] | activity change, negative = cytotoxicity [8] 1.8% [at 5.99 µM] | activity change, negative = cytotoxicity [9] -1.27% [at 5.99 µM] | activity change, negative = cytotoxicity [10] 18.8% [at 5.99 µM] | activation [11] 0.37% [at 5.99 µM] | activity, negative = inhibition [12] 4.71% [at 5.62 µM] | activation [13] 0.539% [at 7.02 µM] | activity, negative = inhibition [14] -16.9% [at 5.58 µM] | activation [15] -0.585% [at 6.97 µM] | activation [16] -0.0768% [at 8.39 µM] | activity change, negative = inhibition [17] -0.765% [at 8.39 µM] | activity change, negative = inhibition [18] -1.18% [at 8.39 µM] | activation [19] -13.4% [at 8.39 µM] | activation [20] -0.7% [at 8.39 µM]

C=CC(=O)O[C@H]1C[C@@H]2CC[C@@]1(C)C2(C)C
inactive: Potency [1] | Potency [2] | Potency [3] | Potency [4] | Potency [5] | Potency [6] | Potency [7] | Potency [8] | Potency [9] | Potency [10] | Potency [11] | Potency [12] | Potency [13] | Potency [14] | Potency [15] | Potency [16] | Potency [17] | Potency [18] | Potency [19] | Potency [20]
